Measurements reported in PubChem BioAssay AID493231 (Broad Institute, 2011).
Entries with a potency or affinity are not part of this list.

biological target: Acyl-homoserine lactone acylase PvdQ (Pseudomonas aeruginosa (strain ATCC 15692 / DSM 22644 / CIP 104116 / JCM 14847 / LMG 12228 / 1C / PRS 101 / PAO1)) (UniProt Q9I194); assay: PvdQ acylase enzyme activity blockers – biochemical, fluorescence, plate reader and imaging, cherry-picks, dose response (AID 493231); conditions: purified PvdQ acylase, fluorogenic substrate; series mostly up to 10 µM; activity change, negative = inhibition: at the top concentration;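 also: 0% = neutral control wells and -100% = reference inhibitor wells; more negative values mean stronger inhibition of the acylase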
Sequence (Q9I194 whole entry, looked up): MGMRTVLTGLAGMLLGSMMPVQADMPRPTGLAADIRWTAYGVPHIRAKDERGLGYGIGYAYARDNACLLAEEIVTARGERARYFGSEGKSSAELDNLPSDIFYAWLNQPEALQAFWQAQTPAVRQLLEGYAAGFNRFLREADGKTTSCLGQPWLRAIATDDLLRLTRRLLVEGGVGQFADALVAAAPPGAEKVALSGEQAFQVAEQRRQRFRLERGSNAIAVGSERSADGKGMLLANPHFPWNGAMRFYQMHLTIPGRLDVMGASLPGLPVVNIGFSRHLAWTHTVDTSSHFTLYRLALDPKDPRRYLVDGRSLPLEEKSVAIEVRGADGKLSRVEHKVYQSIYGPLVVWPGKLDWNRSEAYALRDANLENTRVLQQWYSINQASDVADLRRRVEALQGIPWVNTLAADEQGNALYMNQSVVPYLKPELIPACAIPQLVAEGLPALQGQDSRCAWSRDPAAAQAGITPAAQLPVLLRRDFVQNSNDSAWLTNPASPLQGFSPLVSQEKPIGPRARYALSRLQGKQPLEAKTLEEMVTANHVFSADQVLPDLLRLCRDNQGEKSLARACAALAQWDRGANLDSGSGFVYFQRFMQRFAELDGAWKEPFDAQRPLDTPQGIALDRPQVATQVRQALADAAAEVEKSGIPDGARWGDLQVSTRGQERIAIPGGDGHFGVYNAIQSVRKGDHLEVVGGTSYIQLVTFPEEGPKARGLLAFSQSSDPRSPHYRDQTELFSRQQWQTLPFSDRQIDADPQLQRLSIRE

Activity change, negative = inhibition, inactive:
COc1ccc(-c2cn3cc(C)ccc3n2)cc1F -2.17 unspecified
N#C/C(=C\c1ccco1)c1nc2ccccc2s1 -5.66 unspecified
Cc1onc(-c2ccccc2)c1C(=O)c1c[nH]c(C(=O)NCCCN2CCOCC2)c1 9.9 unspecified
Cc1nc2ccc(S(=O)(=O)Nc3ccc(-c4nc5cccnc5s4)cc3)cc2s1 22.2 unspecified
Cc1cccc(NCc2ccccc2O)n1 10.3 unspecified
CC1CCCCC1NS(=O)(=O)c1ccc(S(=O)(=O)N2CCCC2)cc1 (stereo not given) 13.8 unspecified
COC(=O)c1ccc(-c2nc3ccccc3[nH]2)cc1 -13.8 unspecified
CS(=O)(=O)c1ccc2sc(NC(=O)c3cc4ccccc4o3)nc2c1 4.5 unspecified
COc1ccc(NC(=O)C(c2cc3c(cc2[N+](=O)[O-])OCO3)N2CCN(C=O)CC2)cc1 (stereo not given) 3.27 unspecified
N#Cc1cc([N+](=O)[O-])ccc1Oc1cccc(/C=N/NC(=O)c2cccc(Cl)c2)c1 0.613 unspecified
O=C(/C=C/c1ccc(Br)cc1)c1ccco1 -12.8 unspecified
Cc1ccc(S(=O)(=O)N(CC(=O)N2CCC(C)CC2)c2ccccc2)cc1 2.52 unspecified
O=C(/C=C/c1ccc(Cl)cc1)N1CCN(c2ccccc2[N+](=O)[O-])CC1 -7.05 unspecified
Cc1ccc(SCC(=O)Nc2ccc(F)cc2[N+](=O)[O-])cc1C 12.6 unspecified
CCOC(=O)C(Oc1ccc(=O)[nH]n1)C(C)=O (stereo not given) -0.403 unspecified
CS(=O)(=O)c1ccc(Cl)c(NC(=O)COC(=O)c2ccc(F)cc2Cl)c1 7.09 unspecified
COCCCNC(=O)CC1C[C@H](C(=O)N2CCCCC2)[C@@]2(CCc3ccccc3)c3[nH]c4ccc(OC)cc4c3CCN2C1=O (stereo not given in full) -1.87 unspecified
O=C(O)c1cccc(CN2C(=O)c3ccccc3C2=O)c1 5 unspecified
CN1C(=O)/C(=C/c2ccc(O)c([N+](=O)[O-])c2)N(C)C1=S 2.91 unspecified
O=C(O)c1ccc(N=Nc2c(O)ccc3ncccc23)cc1 0.421 unspecified
Cc1ccc(OCCn2cc(/C(N)=N/O)c3ccccc32)cc1C 27 unspecified
O=C(CN1C(=O)C2C3C=CC(C4CC34)C2C1=O)Oc1ccccc1 (stereo not given) -8.57 unspecified
COC(=O)c1cc(S(=O)(=O)Nc2cccc(S(N)(=O)=O)c2)oc1C 7.02 unspecified
Cc1[nH]nc2c1C(c1ccco1)C(C#N)=C(N)O2 (stereo not given) 10.3 unspecified
C/C(CCC1CC(C)OC1=O)=N/Nc1nc(-c2ccccc2)cs1 (stereo not given) 9.21 unspecified
COc1ccc(NC(=O)C2CCCN(C(=O)NC3CCCCC3)C2)cc1OC (stereo not given) 6.32 unspecified
O=C(/C=C/c1ccc(Cl)c([N+](=O)[O-])c1)c1ccc(O)cc1 -2.73 unspecified
COc1ccc(-c2onc3ccc(Br)cc23)cc1 7.1 unspecified
O=C1CCC(=O)N1CCSC(=S)N1CCSCC1 -0.632 unspecified
Cc1cc(=O)n2nc(N3CCCC(C(=O)N4CCOCC4)C3)sc2n1 (stereo not given) -2.15 unspecified
COc1ccc(CN2CCCC(C(=O)c3cccc(OC(C)C)c3)C2)cc1Cn1cccn1 (stereo not given) 5.43 unspecified
CN1C=CC=C/C1=C1\SC(=S)N(Cc2ccccc2)C1=O 8.81 unspecified
COc1ccc2cc(C)c3nnc(SCC(=O)Nc4cc(OC)c(OC)cc4C(=O)O)n3c2c1 12.9 unspecified
CCN1CCCC1CN(Cc1cc2ccc(C)cc2[nH]c1=O)C(=S)Nc1cccc(OC)c1 (stereo not given) 13.5 unspecified
O=C1OC(Nc2ccc3c(c2)OCO3)c2ccccc21 (stereo not given) -6.13 unspecified
